Bioassay records deposited in PubChem BioAssay by National Center for Advancing Translational Sciences (NCATS).
Sampled rows, rich in hits. Any-hit rate of the full collection: about 19%.
HT1080 IDH1KD tx: qHTS for induction of synthetic lethality in tumor cells producing 2HG: qHTS for the HT-1080-IDH1KD cell line | 360,000 tested, 2% active | AID 686971, 2013 | HT-1080 IDH1 knockdown viability, ATP luminescence, 48 h | Potency, µM (highest dose often 46.1 µM), actives largely listed as cytotoxic
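Knockdown cells (IDH1KD HT-1080) received compounds 2 h after plating at 750 cells/well and were kept 48 h at 37 °C in 5% FBS RPMI. A CellTiter-Glo luminescence read gave % activity for curve fitting.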
DT40 TDP1 CPT: qHTS for Inhibitors of human tyrosyl-DNA phosphodiesterase 1 (TDP1): qHTS in cells in presence of CPT | AID 686979, 2013 | Potency, µM (series often up to 46.2 µM), actives largely listed as inhibitors | chicken DT40 Tdp1-/-;hTDP1 cells + 20 nM CPT, ATP luminescence, 48 h | 420,000 tested, 12% active; note: nearly all actives have a fitted effect of over 55% in size
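Cell growth measured by CellTiter-Glo luminescence after a minimum 48 h, 37 C compound exposure with 20 nM CPT in Tdp1-knockout DT40 cells stably expressing hTDP1, seeded 400/well; qHTS titration format.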
IL1B secr inh: qHTS for Inhibitors of Inflammasome Signaling: IL-1-beta AlphaLISA Primary Screen | THP-1 LPS/ATP IL-1B secretion, AlphaLISA, 16 h; stronger effect = lower value | activity change, % at 57.5 µM | 360,000 tested, 4.7% active; in the data active = activity change below about -50%; inconclusive = mostly about -30% to -49%
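Secreted IL-1B measured by AlphaLISA bead assay after 16 h compound exposure of THP-1 cells; compounds (final up to 57.5 uM) added 1 h before LPS (250 ng/mL) and ATP (1.25 mM) stimulation; lower signal means less secretion.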
HT1080-NT tox: qHTS for induction of synthetic lethality in tumor cells producing 2HG: qHTS for the HT-1080-NT fibrosarcoma cell line; HT-1080-NT fibrosarcoma viability, CellTiter-Glo ATP luminescence, 48 h; Potency, µM (doses to about 46.1 µM), actives largely listed as cytotoxic; 360,000 tested, 1.6% active; AID 686970, 2013;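 note: NT is the 2HG producing partner of a matched IDH1 knockdown line; nearly all actives have a fitted effect of over 55% in size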
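Viability of the 2HG-overproducing fibrosarcoma line after 48 hours of compound exposure at 37 degrees C was determined by luminescence with CellTiter-Glo, and concentration-effect curves were then fitted and categorized.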
DT40 TDP1 no CPT: qHTS for Inhibitors of human tyrosyl-DNA phosphodiesterase 1 (TDP1): qHTS in cells in absence of CPT. DT40 Tdp1-/- hTDP1 cells, no CPT, ATP luminescence, 48 h. Potency, µM (doses to about 46.2 µM), usual class: inhibitors. 420,000 tested, 15% active; note: nearly all actives have a fitted effect of over 55% in size
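A cellular qHTS used chicken DT40 cells lacking endogenous Tdp1 but carrying stably transfected human TDP1. Compounds were applied without camptothecin, and cell growth kinetics were judged by ATP-dependent luminescence after ≥48 hr.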
Large screens that a line does not name were inactive. Unless noted, calls come from the whole dose curve; as a rule, active = well fitted curve in the direction sought with a large enough effect; inconclusive = small, poorly fitted or top-dose-only effect, or another doubt; inactive = no such curve, though single readings can be large; an effect the other way counts as inactive or inconclusive.

COc1ccc2cc(C[C@@H]3CC[C@@H](CO)O3)ccc2c1	none
CN(C)S(=O)(=O)c1ccc2oc(SCC(=O)c3c(N)n(C4CC4)c(=O)[nH]c3=O)nc2c1	DT40 TDP1 no CPT 4.11µM
Cc1c(Cl)cccc1NC(=S)NC1CCN(Cc2ccccc2)CC1	DT40 TDP1 CPT inconclusive, IL1B secr inh -73.0, DT40 TDP1 no CPT inconclusive
CC[N+]1(CC(=O)c2ccc(OC)cc2)CCCCC1	none (no result: HT1080 IDH1KD tx, IL1B secr inh, HT1080-NT tox)
C[C@H](NC(=O)c1nc[nH]c1C(=O)NC(c1ccccc1)c1ccccc1)C(=O)OC(C)(C)C	HT1080 IDH1KD tx inconclusive, IL1B secr inh inconclusive, HT1080-NT tox inconclusive, DT40 TDP1 no CPT inconclusive
CCc1ccc(NC(=O)C(=O)NCC2CCCN2S(=O)(=O)c2ccccc2)cc1 (centres undefined)	HT1080 IDH1KD tx inconclusive, DT40 TDP1 CPT inconclusive, DT40 TDP1 no CPT 21µM
Cn1nc(-c2ccccc2F)c2cc(C(=O)NCCc3ccc(Cl)cc3)sc21	DT40 TDP1 CPT inconclusive, DT40 TDP1 no CPT 16.4µM (no result: HT1080 IDH1KD tx, IL1B secr inh, HT1080-NT tox)
Cc1c(-c2cccc(NC(=O)c3ccc(F)c(F)c3)c2)nc2ncccn12	DT40 TDP1 CPT inconclusive, DT40 TDP1 no CPT 13µM (no result: HT1080 IDH1KD tx, IL1B secr inh, HT1080-NT tox)
CCOC(=O)CCc1c(C)nc2c(c(C)nn2-c2ccccc2)c1C	DT40 TDP1 CPT inconclusive
CC(=O)c1cccc(NS(=O)(=O)c2ccc(NC(=O)N3CCCCC3)cc2)c1	DT40 TDP1 CPT 5.2µM, HT1080-NT tox inconclusive, DT40 TDP1 no CPT 9.2µM
COc1ccc(OC(F)(F)F)cc1CC1(C)C(=O)Nc2c(Cl)ccc(Cl)c21 (centres undefined)	HT1080 IDH1KD tx inconclusive, DT40 TDP1 CPT inconclusive, HT1080-NT tox inconclusive, DT40 TDP1 no CPT inconclusive
O=C(c1ccccc1Sc1ccc([N+](=O)[O-])cc1Cl)N1CCOCC1	DT40 TDP1 CPT inconclusive, IL1B secr inh -72, DT40 TDP1 no CPT inconclusive
CC(C)Cc1ccc(C(C)C(=O)Nc2ccccc2O)cc1 (centres undefined)	HT1080 IDH1KD tx 23µM, DT40 TDP1 CPT 8.2µM, IL1B secr inh -95, HT1080-NT tox 3.7µM, DT40 TDP1 no CPT 8.2µM
CCOC(=O)CNC(=S)SC	none
N#CC(c1ccc(O)cc1)N1CCOCC1 (centres undefined)	none
O=C(O)CC1NC(=S)N(Cc2ccccc2)C1=O (centres undefined)	DT40 TDP1 CPT 21µM, DT40 TDP1 no CPT 18µM
O=C(CCNC(=O)N1CC(=O)Nc2ccccc21)NCc1cccc(Cl)c1	DT40 TDP1 no CPT inconclusive
Cc1oc(-c2ccccc2NC(=O)C2CCCO2)nc1CNC(=O)c1[nH]c2c(C)ccc(C)c2c1C (centres undefined)	DT40 TDP1 no CPT inconclusive (no result: HT1080 IDH1KD tx, IL1B secr inh, HT1080-NT tox)
Cn1c(NCc2cccnc2)nc2c1c(=O)n(Cc1ccccc1F)c(=O)n2C	DT40 TDP1 CPT inconclusive, DT40 TDP1 no CPT inconclusive
Cc1nn(-c2ccc(N3CCCC3)nn2)c(C)c1CCC(=O)NCc1ccccc1	none (no result: HT1080 IDH1KD tx, IL1B secr inh, HT1080-NT tox)
COc1ccccc1Cn1cc(C(=O)c2ccc(C)cc2)c(=O)c2cc(F)cc(F)c21	none (no result: HT1080 IDH1KD tx, IL1B secr inh, HT1080-NT tox)
COc1ccc(NC(=O)C2Cc3c(-c4ccccc4Oc4ccccc4)ccnc3O2)cc1 (centres undefined)	DT40 TDP1 CPT inconclusive, IL1B secr inh inconclusive, DT40 TDP1 no CPT inconclusive
CCc1ccccc1NS(=O)(=O)Cc1ccccc1	none
O=C(OCC(=O)N1CCC(Cc2ccccc2)CC1)c1cc(Cl)ccc1O	none
O=C1CCCC2=C1C(c1ccncc1)c1c(nc(SCc3ccccc3)[nH]c1=O)N2 (centres undefined)	IL1B secr inh -51.5
COc1cc2nc(N3CCCN(C)CC3)nc(N)c2cc1OC	DT40 TDP1 CPT inconclusive, DT40 TDP1 no CPT inconclusive (no result: IL1B secr inh)
CCN(c1ccccc1)S(=O)(=O)c1ccc(OC)c(NC(=O)CNCCc2ccccc2)c1	HT1080 IDH1KD tx inconclusive, DT40 TDP1 CPT 26µM, IL1B secr inh inconclusive, HT1080-NT tox inconclusive, DT40 TDP1 no CPT 21µM
CCOc1ccc(OCCC(=O)OCC(=O)NCCc2ccc(S(N)(=O)=O)cc2)cc1	none
COc1ccc(-c2noc(CSc3nc(-c4ccccc4)cc(=O)[nH]3)n2)cc1	none
CN(Cc1ccc(F)cc1)C(=O)c1cccc(S(=O)(=O)N2CCN(c3ccc(F)cc3)CC2)c1	DT40 TDP1 CPT 16µM, IL1B secr inh -58, HT1080-NT tox inconclusive, DT40 TDP1 no CPT 15µM
CCOC(=O)C1CCN(CC(O)COc2ccc(C(C)(C)CC)cc2)CC1 (centres undefined)	DT40 TDP1 CPT 16.4µM, IL1B secr inh inconclusive, DT40 TDP1 no CPT 18.4µM
COc1cc2c(cc1OC)C(c1ccc(-c3ccc(Cl)cc3Cl)o1)=NCC2	HT1080 IDH1KD tx 23µM, DT40 TDP1 CPT 1.2µM, IL1B secr inh inconclusive, HT1080-NT tox inconclusive, DT40 TDP1 no CPT 0.92µM
CCOc1ccc(CCN2C(=S)N([C@@H](CC(C)C)CN3CCCC3CN3C(=S)NC[C@@H]3CC(C)C)C[C@@H]2CC(C)C)cc1 (some centres undefined)	DT40 TDP1 CPT inconclusive, DT40 TDP1 no CPT 18µM
O=C(Nc1c2c(nn1-c1ccc(Cl)cc1)CS(=O)(=O)C2)c1ccccc1	none
NC(=S)NNC(=O)Nc1cccc(Cl)c1	none
COc1ccc(S(=O)(=O)Nc2c(C(=O)O)[nH]c3ccc(OC)cc23)cc1	none
CCOC(=O)c1sc2ncnc(NCc3ccco3)c2c1C	DT40 TDP1 CPT 18.4µM, DT40 TDP1 no CPT inconclusive
Nc1nccc(N2CCCCC2)n1	DT40 TDP1 no CPT inconclusive
Cn1c2ccccc2c2cc([N+](=O)[O-])ccc21	HT1080-NT tox inconclusive
COC(=O)c1cc(C(=O)c2c(C)cc3ccccn23)cc([N+](=O)[O-])c1	HT1080 IDH1KD tx inconclusive, DT40 TDP1 CPT 8.2µM, HT1080-NT tox 16µM, DT40 TDP1 no CPT 12µM
O=C(/C=C/c1ccc(F)cc1)NC(=S)Nc1ccccc1	DT40 TDP1 CPT inconclusive, IL1B secr inh inconclusive, HT1080-NT tox inconclusive, DT40 TDP1 no CPT 20.6µM
COC(=O)C1=CN(c2ccc(F)cc2)C=C(C(=O)OC)C1c1ccc([N+](=O)[O-])cc1	DT40 TDP1 CPT inconclusive, DT40 TDP1 no CPT inconclusive
CCOC(=O)C(NC(=O)CCl)(Nc1sc(C)c(CC)c1C#N)C(F)(F)F (centres undefined)	DT40 TDP1 CPT inconclusive, IL1B secr inh -107, HT1080-NT tox inconclusive, DT40 TDP1 no CPT 6.5µM
NC(c1csc(NC(=O)c2cccc(OC(F)(F)F)c2)n1)c1ccccc1Cl (centres undefined)	HT1080 IDH1KD tx inconclusive, DT40 TDP1 CPT 4.11µM, HT1080-NT tox 23.1µM, DT40 TDP1 no CPT 5.8µM
